Here are results for 118 compounds from PubChem BioAssay AID618 (Sanford-Burnham Center for Chemical Genomics, 2007).

Each structure is given as a SMILES string. The whole screen tested about 87,000 compounds, of which about 540 (0.62%) were called active. No rule for the calls is given here. The list comes from a sample in which actives are over-represented; it also holds similar structures and randomly drawn compounds. Measured potencies and affinities stand elsewhere.

The nature of this test: MT1-MMP gene expression reporter suppression – cell-based, luciferase reporter, luminescence (AID 618).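 Also: actives suppress MT1-MMP promoter-driven transcription so potencies describe inhibitors.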 The conditions noted are these: MT1-MMP promoter luciferase reporter cells. In general terms: In a reporter assay the amount or activity of a reporter protein is the signal.
In the case of `C=CCn1c(COc2cccc3ccc(C)nc23)nnc1SCC(=O)O`, the compound was classed as inactive.
The entry for `Nc1nc(-c2ccc(Cl)cc2)cn1N` is “inactive”; for `O=C(CN1C(=O)C2C3C=CC(C3)C2C1=O)Nc1nc2ccccc2[nH]1` (stereo not drawn) it is “inactive”; for `CC(=O)N1CCN(CCN=CC2=C(O)CC(c3ccc(Cl)cc3)CC2=O)CC1` (stereo not drawn) it is “inactive”.
On to `COC(=O)Cn1c(C)c(C#N)c2ccccc21`, for which the outcome was inactive.
As to `O=C(COc1c(F)c(F)c(C(F)(F)F)c(F)c1F)Nc1ccc(N2CCOCC2)c(Cl)c1`, the compound was called inactive.
Turning to `COc1cc(OC)cc(C(=O)Nn2c(C)nc3ccccc3c2=O)c1`, the call was inactive.
For `Cc1ccc(C)c(C(=O)CN2C(=O)c3ccccc3S2(=O)=O)c1`, the outcome was inactive.
The entry for `O=C1CCCC/C1=C/Nc1ccc2c(c1)OCO2` is “inactive”; for `Cc1nc(NC(=O)c2cc3c(s2)CCCCC3)sc1C(=O)N(C)C` it is “inactive”.
`O=Cc1ccccc1OCCOc1ccccc1C=O`: the outcome was inactive.
The entry for `O=C(O)c1cccc(COc2ccc(CO)cc2Cl)c1` is “active”; for `O=C(CCCOc1ccccc1)N1CCN(c2ccccc2)CC1` it is “inactive”.
The entry for `CC(=O)C1=C(O)C(=O)N(Cc2ccccc2)C1c1cccs1` (stereo not drawn) is “inactive”.
On to `COc1ccc(CS(=O)(=O)/C(Cl)=C(/Cl)C(=O)Nc2ccc(OC)nc2)cc1`, for which the result was active.
With `Cc1cccc(NC(=O)COC(=O)CNC(=O)C2CCCCC2)c1`, the compound was classed as inactive.
The entry for `Cc1ccc(NC(=O)CS(=O)CC(=O)NCC2OCCc3ccccc32)c(C)c1` (stereo not drawn) is “inactive”.
As for `CCN(Cc1ccccc1)S(=O)(=O)c1nc2nc(C)c(C)c(C)n2n1`, the call was inactive.
The entry for `Cc1nc2nc(-c3cccs3)cn2nc1C` is “inactive”; for `Cc1cc(N/C=C/C(=O)c2ccc(Br)cc2)no1` it is “inactive”; for `COC(=O)CSc1cc(C(=O)c2nccn2C)c2ccccc2n1` it is “inactive”.
The entry for `FC(F)(F)c1cc(-c2ccco2)nc(-n2cnc3ccccc32)n1` is “inactive”; for `CCCOc1ccc(-c2nnc(-c3ccco3)o2)cc1` it is “inactive”; for `COc1ccc(C(NC(N)=O)c2ccccc2)cc1` (stereo not drawn) it is “inactive”.
With `O=C(Nc1ccncc1)c1ccc2c(c1)OCCO2` the entry was “inactive”; with `O=C(CNC(=O)c1ccc(Br)o1)Nc1cccc(-c2cnc3ccccc3n2)c1`, “inactive”; with `CCOCc1nnc(NC(=O)CCc2ccccc2)s1`, “inactive”.
As for `CCOC(=O)c1sc(Nc2ccccc2)nc1C`, the result was inactive.
As for `Cc1cccc(N2CCN(C(=O)c3cc4c(=O)n(C)c5ccccc5c4n3C)CC2)c1C`, the result was inactive.
With `O=C(Nc1ccc(N2CCCCC2)cc1)c1cccnc1` the entry was “inactive”; with `CCCC(=O)c1ccc(N2CCOCC2)c(F)c1`, “inactive”.
With `CCC1CCCCN1C(=O)CSc1nnc(-c2ccc3c(c2)OCCO3)o1` (stereo not drawn) the entry was “inactive”; with `COc1ccc(Nc2cc(C)nc3nc(C)nn23)cc1Cl`, “inactive”.
Consider `CCCC(=O)Nc1ccc(NC(=O)c2ccccn2)cn1`, for which the call was inactive.
On to `CC1CCc2nc(NC(=O)C3CC3)sc2C1` (stereo not drawn), for which the compound was classed as inactive.
With `CCOc1nc(NC2CCCCC2)nc(NC(C)(C)C)n1` the entry was “inactive”.
As to `CCN(CC)S(=O)(=O)c1cccc(-c2nc3n(n2)Cc2ccccc2-3)c1`, the call was inactive.
The entry for `O=C(O)C1=C(C(=O)N2CCN(C(=O)c3ccco3)CC2)CCCC1` is “inactive”; for `CC(C)c1nc(=S)c2ccccc2[nH]1` it is “inactive”.
With `Cc1nc(-c2cccc(N)c2)cs1` the entry was “inactive”.
Consider `CCc1nnc(NC(=O)C2COc3ccccc3O2)s1` (stereo not drawn), for which the call was inactive.
With `CCOC(=O)c1ccc(N2C(=O)CC(N3CCC(C(N)=O)(N4CCCCC4)CC3)C2=O)cc1` (stereo not drawn) the entry was “inactive”.
For the compound `O=C(NCCCN=C1NS(=O)(=O)c2ccccc21)c1ccco1`, the call was inactive.
As for `COc1ccc(Cl)cc1NS(=O)(=O)c1ccc(OC)c(OC)c1`, the call was inactive.
For the compound `CCCOc1ccc2ccccc2c1/C=N/n1c(C)nnc1-n1nc(C)cc1C`, the outcome was active.
For the compound `CN1CCN(CCCN2c3ccccc3Sc3ccc(Cl)cc32)CC1`, the compound was classed as inactive.
On to `c1ccc(-c2nc3ccccc3o2)nc1`, for which the compound was called inactive.
As for `COc1ccc(Br)c(C(=O)Nn2c(C)nc3ccccc3c2=O)c1`, the compound was classed as inactive.
Consider `CCn1c(CCNC(=O)c2cccs2)nnc1SCC(=O)NC1CCCCC1`, for which the outcome was inactive.
Turning to `COCCN1C(=O)c2ccccc2C(C(=O)NCCCN2CCCC2)C1c1c[nH]c2ccccc12` (stereo not drawn), the result was inactive.
Take `CCC1(C)Cc2c(sc3nn[nH]c(=O)c23)CO1` (stereo not drawn): the outcome was inactive.
Turning to `CCC/C(O)=C1\C(=O)CC(C)(C)CC1=Nc1ccccc1OC`, the compound was classed as inactive.
The entry for `COCCNC(=O)CN1c2ccccc2CC1C` (stereo not drawn) is “inactive”; for `CCOc1ccc(CCNC(=O)C(O)c2ccccc2)cc1` (stereo not drawn) it is “inactive”; for `CC1=CC(C)(C)N(S(=O)(=O)c2ccc(C)cc2)c2cc(C)ccc21` it is “active”.
With `CCOC(=O)C1=NN(c2ccc(OC)cc2)C(c2ccccc2)CC1=O` (stereo not drawn) the entry was “inactive”; with `c1ccc2oc(SCc3cn4ccccc4n3)nc2c1`, “inactive”.
The entry for `CC1=CC(=O)C=C(C)C1=NOS(=O)(=O)c1ccccc1` is “active”; for `CCC(=O)Nc1cccc(-c2nc3ccccc3o2)c1` it is “inactive”.
For the compound `CCCSc1nnc(Sc2nnnn2-c2ccccc2)s1`, the compound was called inactive.
`CCCS(=O)(=O)C(=C1NCCO1)S(=O)(=O)CCC`: the result was inactive.
With `Cc1cccc(C)c1NC(=O)Cn1c(CN2CCCCC2)nc2ccccc2c1=O` the entry was “inactive”.
The entry for `O=C(CSc1nnc(-c2ccc3c(c2)OCCO3)o1)N1CCCC1` is “inactive”.
With `C/C=C(/C(=C/C)c1ccc(O)cc1)c1ccc(O)cc1` the entry was “inactive”; with `O=C(Cn1cnc2c(nnn2Cc2ccc(F)cc2)c1=O)OCc1ccccc1`, “inactive”.
Consider `COCCOC(=O)c1[nH]c2c(c1C)C(=O)CC(c1cc(OC)ccc1OC)C2` (stereo not drawn), for which the outcome was inactive.
In the case of `Cc1sc2nc(SCC(=O)NCc3cccs3)[nH]c(=O)c2c1C`, the call was inactive.
With `O=C1c2ccccc2S(=O)(=O)N1Cc1cc(=O)n2ccsc2n1` the entry was “inactive”; with `CCCOC(=O)c1[nH]c2c(c1C)C(=O)CC(c1cccs1)C2` (stereo not drawn), “active”; with `O=C(NC1CCN(Cc2ccccc2)CC1)C1CCN(S(=O)(=O)c2cccc3cccnc23)CC1`, “inactive”.
In the case of `Cc1csc(NC(=O)c2cc3c(s2)CCC3)n1`, the outcome was active.
The entry for `Cc1cc(C(=O)CSc2nnnn2-c2ccccc2)c(C)n1CC1CCCO1` (stereo not drawn) is “inactive”; for `CCCC(=O)Nc1cnc(NC(=O)c2cccc(F)c2)cc1C` it is “inactive”; for `O=C(NC1CC1)c1cc2c(s1)-c1ccccc1OC2` it is “inactive”.
The entry for `O=C(CCn1c(=O)oc2ccccc21)Nc1cccc(Cl)c1` is “inactive”; for `CC(=O)NC1CC2CCCC(C1)N2C(=O)Nc1ccccc1` (stereo not drawn) it is “inactive”.
Take `O=c1cc(O)c(-c2ccccc2Cl)c(Cl)[nH]1`: the call was inactive.
`O=C(CSc1nnc(COc2ccc(Cl)cc2)o1)N1c2ccccc2CCc2ccccc21`: the result was active.
With `COc1ccc(S(=O)(=O)Nc2cc(Cl)ccc2OC)cc1`, the compound was called active.
The entry for `CCCNc1cc(C)oc(=O)c1C(=O)CCC` is “inactive”; for `Cc1cn(Cc2ccccc2)c(=O)[nH]c1=O` it is “inactive”.
Take `COc1cc(Nc2cc(C)nc3ncnn23)cc(OC)c1OC`: the compound was classed as inactive.
With `O=S(=O)(c1ccc(Br)cc1)N1CCCN(Cc2ccccc2F)CC1` the entry was “inactive”.
For the compound `CN(C)c1ccc(C(=O)C(O)c2ccccc2)cc1` (stereo not drawn), the compound was classed as inactive.
The entry for `c1ccc(-c2ccccn2)nc1` is “inactive”; for `CCOCCn1c(CN2CCN(CC)CC2)nc2c1c(=O)n(C)c(=O)n2C` it is “inactive”; for `CC(C)(O)c1cc(=O)sc2nc3ccccc3n12` it is “inactive”.
Turning to `N=C1C(c2ccc(Br)cc2)=C(O)C2CCc3ccccc3N12` (stereo not drawn), the compound was classed as inactive.
As for `COc1ccc(-c2ccc(-c3noc(-c4ccc(OC)c(OC)c4)n3)c(OC)n2)cc1`, the compound was called inactive.
With `CCOC(=O)C1=C(C)NC(=O)NC1c1ccccc1Cl` (stereo not drawn) the entry was “inactive”; with `Cc1[nH]nc2c1C(c1ccc(Cl)cc1)C(C#N)=C(N)O2` (stereo not drawn), “inactive”.
With `N#CC1=C(N)SC(N)=C(C#N)C1c1ccnc2ccccc12` the entry was “inactive”.
The entry for `Cc1nc(CC(=O)c2c(C)cc(O)cc2O)cs1` is “inactive”; for `CCOc1ccc2nc(NC(=O)c3cnc(C)cn3)sc2c1` it is “inactive”.
On to `O=C(CN1CCN(c2ccccc2)CC1)Nc1c(C(=O)C2CC2)oc2ccccc12`, for which the outcome was inactive.
With `C=CCNc1nc(-c2ccccc2)nc(-n2ccnc2)n1` the entry was “inactive”; with `Cc1nc2ccccc2c(=O)n1/N=C/c1ccc(N(C)C)cc1`, “inactive”.
With `CS(=O)(=O)N1CCC(C(=O)N2CCc3ccccc3C2)CC1` the entry was “inactive”; with `CCOC(=O)c1cnc(C(C)(C)C)[nH]c1=O`, “inactive”; with `COc1ccc(C(=O)NCCCN2CCCC2=O)cc1`, “inactive”.
With `Cc1cnc(C)c(N2CCC(C(=O)NC(C)c3cccs3)CC2)n1` (stereo not drawn) the entry was “inactive”.
Regarding `CCN1C(=O)C(CC(=O)N2CCN(C(c3ccccc3)c3ccccc3)CC2)N(CC)C1=O` (stereo not drawn), the call was inactive.
Take `CCn1ncc(Br)c1C(=O)Nc1ccc(F)cc1F`: the compound was classed as inactive.
With `COCCn1c(C)cc(C(=O)COC(=O)c2n[nH]c3ccccc23)c1C` the entry was “active”; with `COc1cc(-c2nc(-c3ccccn3)no2)cc(OC)c1OC`, “inactive”; with `O=C1CC(c2c[nH]c3ccccc23)C(=O)N1` (stereo not drawn), “inactive”.
Consider `COc1cccc(CNc2ccc(F)c(Cl)c2)c1OC`, for which the call was inactive.
With `O=c1[nH]c(Nc2nc3ccccc3o2)nc2c1CCCC2` the entry was “inactive”; with `CCOC(=O)CSc1nc(-c2ccccc2)cc(C(F)(F)F)n1`, “inactive”; with `O=C(c1cccnc1)N1CCCc2ccccc21`, “inactive”.
As for `CCn1c(C)nc2cc(S(=O)(=O)N3CCCC3)ccc21`, the call was inactive.
The entry for `CCCCCCSC1=C(C#N)C(c2ccc(C)o2)CC(=O)N1` (stereo not drawn) is “inactive”.
The entry for `CCOC(=O)N1CCN(C(=O)CN(c2cccc(C(F)(F)F)c2)S(C)(=O)=O)CC1` is “inactive”; for `COc1ccc(-n2c(Cc3cccn3C)nnc2SCC(=O)Nc2cccc(NC(C)=O)c2)cc1` it is “inactive”; for `O=c1c2ccccc2cnn1-c1ccc(Br)cc1` it is “inactive”.
The entry for `Cc1cc2nc(-c3cccc(NC(=O)c4ccc(Br)o4)c3C)oc2cc1C` is “inactive”.
`COC(=O)CSc1nnc(-c2ccncc2)o1`: the outcome was inactive.
With `Cc1ccc(C(=O)N2c3ccccc3N(Cc3ccccc3)C(=O)C2(C)C)cc1` the entry was “inactive”.
